Values joined by “and” are separate entries in the source; they are usually repeats but may differ in a detail not shown here. Identical values can stand only once. Inconclusive results are not listed. Unmarked numbers belong to inactive results. Active and inactive are the calls of the source. Calls follow the shape of the dose curve; as a rule, active = well fitted curve in the direction sought with a large enough effect; inconclusive = small, poorly fitted or top-dose-only effect, or another doubt; inactive = no such curve, though single readings can be large; an effect the other way counts as inactive or inconclusive.

For 37 molecules, Potency, activity (max response) and outcome results are on record in PubChem BioAssay (NCATS).

For experiment [1], the target named is Cytochrome P450 3A7 (Homo sapiens) (UniProt P24462). The experiment in a line: Cytochrome P450 family 3 subfamily A member 7 (CYP3A7) small molecule antagonists: luciferase biochemical qHTS assay (AID 1963596). Also: nearly all actives have a fitted effect of over 40% in size. In outline: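 P450-Glo luminescent assay: CYP3A7 enzyme converts a proluciferin substrate to luciferin, detected by luciferase reagent; light proportional to activity. Compounds in DMSO preincubated 10 min with enzyme-substrate mix at room temperature, then NADPH regeneration added for 1 h.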
Chain of Cytochrome P450 3A7 (Homo sapiens) (P24462 whole entry, looked up): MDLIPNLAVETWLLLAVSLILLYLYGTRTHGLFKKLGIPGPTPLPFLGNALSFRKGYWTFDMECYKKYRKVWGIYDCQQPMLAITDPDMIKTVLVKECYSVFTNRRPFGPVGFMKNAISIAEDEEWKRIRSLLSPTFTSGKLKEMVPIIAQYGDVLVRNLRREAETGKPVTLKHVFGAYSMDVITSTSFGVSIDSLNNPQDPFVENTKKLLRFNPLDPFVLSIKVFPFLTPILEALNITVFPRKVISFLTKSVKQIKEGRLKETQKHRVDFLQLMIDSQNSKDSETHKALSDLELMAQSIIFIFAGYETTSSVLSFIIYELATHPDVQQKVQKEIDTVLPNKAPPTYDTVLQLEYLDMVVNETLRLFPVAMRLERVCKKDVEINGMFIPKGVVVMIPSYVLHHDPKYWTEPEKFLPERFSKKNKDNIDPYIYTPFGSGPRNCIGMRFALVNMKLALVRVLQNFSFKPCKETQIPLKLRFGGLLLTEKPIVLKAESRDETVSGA
For orientation: qHTS replaces the single test concentration by a dilution series.

Experiment [2] can be described thus: Cellular viability qHTS for adrenocortical cancer (ACC) cell line SW-13 (AID 1963989). Also: nearly all actives have a fitted effect of over 65% in size.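 As to activity (max response): cells grown in serum-free medium with ITS supplement; % is scaled to controls: 0 for no effect and ±100 for the full control effect.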 The following applies: SW-13 ACC cells viability, CellTiter-Glo, 48 h; activity (max response): stronger effect = lower value. In outline: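 Luminescent ATP read-out (CellTiter-Glo, 20 min at room temperature) measured metabolically competent SW-13 cells after 48 h compound treatment. Final concentrations spanned up to 46 uM; bortezomib served as positive control.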

Experiment [3] is described as follows: Cellular viability qHTS for adrenocortical cancer (ACC) cell line NCI-H295R (AID 1963990). Also: nearly all actives have a fitted effect of over 60% in size. In outline:
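IC50 and maximal efficacy derive from four-parameter logistic modelling of titration curves, with reads scaled between DMSO-only wells (0%) and doxorubicin hydrochloride (100% inhibition). Compounds spanned up to 46 uM over 48 h.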
Potency is read from the fitted curve at half-maximal effect.

Take `OC[C@]1(O)OC[C@@H](O)[C@H](O)[C@@H]1O`: the Potency result in experiment [1] and in experiment [3] was “inactive” throughout. For the same molecule, the activity (max response) in experiment [2] is 6.17%.
Regarding `CCCSc1ccc2nc(NC(=O)OC)[nH]c2c1`, the Potency result in experiment [1] was “inactive”. For the same molecule, the Potency in experiment [2] is 0.366 µM (active); in experiment [3], 0.82 µM (active).
For `Cn1cc(S(C)=O)c(=O)c2ccc(F)cc21` (stereo unspecified), the Potency entry in experiment [1] and in experiment [3] was “inactive” throughout. Besides, the activity (max response) in experiment [2] was 8.71%.
In the case of `NC(=O)NC1N=C([O][Al])NC1=O` (stereo unspecified), the Potency in experiment [1] was 12.3 µM (active). The activity (max response) in experiment [2] is -0.662%. In experiment [3], the Potency result is “inactive”.
With `CC(=O)c1cc2ccccc2s1`, the Potency entry in experiment [1] and in experiment [3] was “inactive” throughout. Besides, the activity (max response) in experiment [2] is 15.3%.
As to `CC(=O)OC(C)C[N+](C)(C)C` (stereo unspecified), the Potency result in experiment [1] and in experiment [3] was “inactive” throughout. The activity (max response) in experiment [2] is -1.07%.
As to `CCCCN(CCN(CCCC)C(=O)N1CCOCC1)C(=O)N1CCOCC1`, the Potency result in experiment [1] and in experiment [3] was “inactive” each time. Further, the activity (max response) in experiment [2] was 13.7%.
As for `N#Cc1cccc(-c2c[nH]c3ncnc(N4CCOCC4)c23)c1`, the Potency entry in experiment [1] and in experiment [3] was “inactive” throughout. For the same molecule, in experiment [2], the activity (max response) was 9.94%.
On to `O=C(NN1CCCC1)NS(=O)(=O)c1ccc(Cl)cc1`, for which the Potency entry in experiment [1] and in experiment [3] was “inactive” in each case. Further, in experiment [2], the activity (max response) is 2.56%.
In the case of `CCOC(CN1CCN(CC(C)C(=O)c2ccccc2)CC1)c1ccccc1` (stereo unspecified), the Potency entry in experiment [1] and in experiment [3] was “inactive” each time. The activity (max response) in experiment [2] is -8.86%.
In the case of `Cc1cccc(Oc2cnc(=O)[nH]c2)c1`, the Potency entry in experiment [1] and in experiment [3] was “inactive” in each case. In addition, in experiment [2], the activity (max response) was 6.68%.
In the case of `CCCCN=C(N)NC(=N)N`, the molecule was called inactive in experiment [1]. In addition, the activity (max response) in experiment [2] is 17.9%. The Potency entry in experiment [3] is “inactive”.
Consider `Brc1ccccc1-c1ccccc1`, for which the Potency entry in experiment [1] and in experiment [3] was “inactive” each time. For the same molecule, the activity (max response) in experiment [2] was 7.98%.
Regarding `COc1c(N2C[C@@H]3CCCN[C@@H]3C2)c(F)cc2c(=O)c(C(=O)O)cn(C3CC3)c12`, the Potency entry in experiment [1] and in experiment [3] was “inactive” each time. In experiment [2], the activity (max response) is -4.75%.
For `CC1(C)S[C@@H]2[C@H](NC(=O)C(c3ccccc3)S(=O)(=O)O)C(=O)N2[C@H]1C(=O)O` (stereo partly specified), the Potency result in experiment [1] and in experiment [3] was “inactive” each time. Further, in experiment [2], the activity (max response) is 8.35%.
With `CN(C)C(=O)Nc1ccc(Cl)c(Cl)c1`, the Potency entry in experiment [1] and in experiment [3] was “inactive” in each case. In addition, the activity (max response) in experiment [2] was -2.09%.
Consider `Cc1ccc(NC(=O)Nc2cc(C(F)(F)F)ccc2F)cc1Nc1ccc2c(c1)NC(=O)/C2=C\c1ccc[nH]1`, for which the Potency entry in experiment [1] is “inactive”. For the same molecule, the Potency in experiment [2] was 22.4 µM (active); in experiment [3], 25.1 µM (active).
`CO/N=C(\C(=O)N[C@@H]1C(=O)N2C(C(=O)O)=C(CSc3nc(=O)c(O)nn3C)CS[C@H]12)c1csc(N)n1`: the Potency result in experiment [1] and in experiment [3] was “inactive” throughout. Moreover, the activity (max response) in experiment [2] was 16.1%.
Regarding `O=c1[nH]c(=O)n([C@H]2O[C@H](CO)[C@@H](O)[C@@H]2O)cc1/C=C\Br`, the Potency result in experiment [1] and in experiment [3] was “inactive” in each case. For the same molecule, the activity (max response) in experiment [2] is -3.87%.
`O=C(O)c1cn(C2CC2)c2cc(Cl)c(F)cc2c1=O`: the Potency result in experiment [1] and in experiment [3] was “inactive” throughout. In experiment [2], the activity (max response) is 13.4%.
On to `CN1CCC(N(Cc2cccs2)c2ccccc2)CC1`, for which the Potency result in experiment [1] and in experiment [3] was “inactive” each time. In addition, the activity (max response) in experiment [2] was 6.02%.
On to `CC(CN(C)C)C(C)(O)Cc1ccc(Cl)cc1` (stereo unspecified), for which the Potency result in experiment [1] and in experiment [3] was “inactive” throughout. Besides, in experiment [2], the activity (max response) is 6.59%.
`NC(=O)c1ncn([C@@H]2O[C@H](CO)[C@@H](O)[C@H]2O)n1`: the Potency entry in experiment [1] and in experiment [3] was “inactive” in each case. For the same molecule, the activity (max response) in experiment [2] is -0.314% and -2.41%.
In the case of `O=C(O)[C@@H]1CSCN1`, the Potency entry in experiment [1] and in experiment [3] was “inactive” in each case. Also, the activity (max response) in experiment [2] is -7.21%.
`O=C(O)CCc1nc2ccccc2[nH]1`: the Potency entry in experiment [1] and in experiment [3] was “inactive” in each case. In addition, in experiment [2], the activity (max response) is 0.871%.
Regarding `CCOC(N)=O`, the Potency entry in experiment [1] and in experiment [3] was “inactive” each time. In experiment [2], the activity (max response) was 11.5%.
Regarding `O=C(O)Cc1ccc2c(c1)C(=O)c1ccccc1CO2`, the Potency entry in experiment [1] and in experiment [3] was “inactive” each time. For the same molecule, the activity (max response) in experiment [2] was 11.3%.
`NC(=O)N[C@@H](CCC(=O)O)C(=O)O`: the Potency entry in experiment [1] and in experiment [3] was “inactive” throughout. Further, the activity (max response) in experiment [2] was 9.08%.
Turning to `C[C@@H]1CCN(C(=O)N2CCCC2)C[C@@H]1N(C)c1ncnc2[nH]ccc12`, the Potency result in experiment [1] and in experiment [3] was “inactive” throughout. Moreover, the activity (max response) in experiment [2] was 11.2%.
For the molecule `O=C1CC2(CCCC2)CC(=O)N1`, the Potency result in experiment [1] and in experiment [3] was “inactive” each time. Also, the activity (max response) in experiment [2] was 11.4%.
Consider `C=C(C)C(=O)OCC(O)CO` (stereo unspecified), for which the Potency entry in experiment [1] and in experiment [3] was “inactive” in each case. Moreover, the activity (max response) in experiment [2] was -4.84%.
Regarding `CCN(CC)CCN`, the Potency entry in experiment [1] and in experiment [3] was “inactive” throughout. Moreover, the activity (max response) in experiment [2] is 6.69%.
In the case of `O=[N+]([O-])c1nccn1CO[C@@H](CO)[C@H](O)CO`, the Potency result in experiment [1] and in experiment [3] was “inactive” each time. In addition, the activity (max response) in experiment [2] is -4.12%.
On to `Oc1cn2c(n1)Nc1ccc(Cl)c(Cl)c1C2`, for which the Potency entry in experiment [1] and in experiment [3] was “inactive” in each case. For the same molecule, the activity (max response) in experiment [2] is 11.3%.
Consider `COP(=O)(OC)OC(c1ccc(Cl)cc1)P(=O)(OC)OC` (stereo unspecified), for which the Potency entry in experiment [1] and in experiment [3] was “inactive” throughout. In addition, the activity (max response) in experiment [2] is -0.893%.
Consider `NCCS`, for which the Potency entry in experiment [1] and in experiment [3] was “inactive” each time. The activity (max response) in experiment [2] was 16.9%.
In the case of `COC(=O)c1cc(Cl)ccc1NS(=O)(=O)C(F)(F)F`, the Potency entry in experiment [1] and in experiment [3] was “inactive” each time. Further, in experiment [2], the activity (max response) was -0.552%.
